Glyco luc inh: blocks N-linked glycosylation in D54 reporter cells; reporter increase, % at 12.5 µM; AID 588692; D54 ERlucT glycosylation luciferase reporter, 24 h; percent of 100 nM tunicamycin response; hit rate 0.23% among 360,000;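 active = mean luciferase reporter signal, scaled so untreated is 0 and the glycosylation-blocking control 100, at or above a set limit in every replicate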;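 note: luciferase carries N-glycosylation sites so blocking glycosylation raises the light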
ALR inh: inhibitors of human sulfhydryl oxidase ALR | AID 485317 | P55789 | inhibition, % (test concentration not listed) | purified ALR, DTT oxidation, H2O2 HRP-luminol luminescence | hit rate 3.8% among 290,000;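 active = mean replicate inhibition above about 79%, with every replicate also reaching it, limit read from the data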
NSD2 inh: inhibitors of human histone methyltransferase NSD2 | NSD2 peptide methylation, AlphaScreen, 120 min | inhibition, % at 12.5 µM | hit rate 0.54% among 310,000 | AID 743445; in the data active = inhibition above about 50%
SUMO Mot1 rescue: SUMOylation pathway inhibition by Mot1-301 growth rescue. hit rate 1% among 320,000. growth rescue, % at 18.8 µM. S. cerevisiae Mot1-301 growth rescue, ATP luminescence, 38.5C; percent above DMSO median, 100 means doubled. AID 2716;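 active = every valid replicate shows activation above 250% relative to neutral control wells; inactive = the rest, any valid replicate at or below 250%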
CDK5 inh: inhibitors of human CDK5/p35 kinase. hit rate 0.01% among 330,000. inhibition, % at 10 µM. Q00535+Q15078. Recombinant CDK5/p35, ADP-Glo luminescence, 60 min. AID 488839;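 active = highest replicate inhibition of at least 50% and at least 75% of replicates reaching 50%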
Target sequence (Q00535 whole entry, looked up): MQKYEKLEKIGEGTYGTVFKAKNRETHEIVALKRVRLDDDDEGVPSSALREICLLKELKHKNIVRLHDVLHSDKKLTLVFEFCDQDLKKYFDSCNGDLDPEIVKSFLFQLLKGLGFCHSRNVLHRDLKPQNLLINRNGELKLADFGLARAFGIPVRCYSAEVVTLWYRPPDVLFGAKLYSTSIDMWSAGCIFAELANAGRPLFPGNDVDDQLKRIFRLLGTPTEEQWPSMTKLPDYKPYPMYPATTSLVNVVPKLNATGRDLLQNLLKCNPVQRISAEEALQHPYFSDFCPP
Target sequence (Q15078 whole entry, looked up): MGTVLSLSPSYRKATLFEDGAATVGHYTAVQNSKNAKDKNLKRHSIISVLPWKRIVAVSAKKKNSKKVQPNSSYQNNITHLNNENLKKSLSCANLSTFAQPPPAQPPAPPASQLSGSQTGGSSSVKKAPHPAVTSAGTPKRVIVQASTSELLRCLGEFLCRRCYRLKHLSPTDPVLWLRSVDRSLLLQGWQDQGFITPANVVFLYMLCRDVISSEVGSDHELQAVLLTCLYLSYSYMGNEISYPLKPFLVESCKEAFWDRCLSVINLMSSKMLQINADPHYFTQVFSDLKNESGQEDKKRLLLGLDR
Casp6 inh: inhibitors of human caspase-6 | P55212 | purified caspase-6, Z-VEID-R110 cleavage fluorescence | inhibition, % at 12.5 µM | hit rate 0.53% among 350,000;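 active = mean inhibition across replicates at least about 35%, with every replicate also reaching that limit, limit read from the data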
Each line names hits and unclear results; the compound was inactive in the other large screens; ! = not active in a repeat. This is a sample that favours compounds with a hit; in the whole collection about 3.9% have one here.

O=C(COc1ccccc1)NCc1ccccc1	none (no result: Casp6 inh)
CCN(CCCNC(=O)CCn1c(=O)[nH]c2ccccc2c1=O)c1ccccc1	ALR inh 98 (no result: Casp6 inh)
CC(=O)N1CCOc2ccc(S(=O)(=O)NCc3ccc(F)cc3)cc21	Casp6 inh 40.1
COc1ccc(-c2ccc([C@@H]3[C@H]4CN(Cc5ccc(F)cc5)CC(=O)N4[C@H]3CO)cc2)cc1	none (no result: Glyco luc inh, ALR inh, NSD2 inh, SUMO Mot1 rescue, CDK5 inh)
Cc1ccc(S(=O)(=O)Nc2ccc3c(c2)n(C)c(=O)n3C)cc1	Glyco luc inh 65
CN(C)CC(=O)Nc1ccc2c(c1)[C@@H]1C[C@@H](CC(=O)NCCc3ccccc3)O[C@@H](CO)[C@@H]1O2	none (no result: Glyco luc inh, ALR inh, NSD2 inh, SUMO Mot1 rescue, CDK5 inh)
O=C(NCc1ccccc1)C1Cc2c(-c3cccc(F)c3)ccnc2O1 (stereo unspecified)	Glyco luc inh 35 (no result: ALR inh, SUMO Mot1 rescue, CDK5 inh)
Cc1cc(C(C#N)c2ccccc2)n2ncnc2n1 (stereo unspecified)	none (no result: Casp6 inh)
C[C@H]1CN([C@@H](C)CO)C(=O)c2cc(NS(=O)(=O)c3ccc(F)cc3)ccc2O[C@@H]1CN(C)CC1CC1	none (no result: Glyco luc inh, ALR inh, NSD2 inh, SUMO Mot1 rescue, CDK5 inh)
O=C(O)C1Nc2c(Cl)cc(Cl)cc2C2C=CCC12 (stereo unspecified)	none (no result: NSD2 inh, Casp6 inh)
CCn1c(N)c(C(=O)NCc2ccc3c(c2)OCO3)sc1=S	ALR inh 99 (no result: Casp6 inh)
O=C(CC1CC1)N1[C@H](CO)[C@@H](c2ccccc2)C12CN(Cc1cc(F)ccc1F)C2	none (no result: Glyco luc inh, ALR inh, NSD2 inh, SUMO Mot1 rescue, CDK5 inh)
O=C(NCCN1C(=O)S/C(=C\c2ccc(Cl)cc2Cl)C1=O)C1=COCCO1	Casp6 inh 38.6
CCC(=O)Nc1ccc2c(c1)C(=O)N(C)C[C@@H](OC)[C@H](C)CN(C(=O)c1ccccn1)[C@@H](C)CO2	none (no result: Glyco luc inh, ALR inh, NSD2 inh, SUMO Mot1 rescue, CDK5 inh)
COc1ccc(OC)c(N(CC(=O)N2CCCCC2)S(=O)(=O)c2ccc(OC)c(OC)c2)c1	none (no result: Casp6 inh)
CCOC(=O)/C(=N\Nc1ccccc1Cl)N1CCN(C)CC1	ALR inh 98
COc1ccccc1N1C(=N)S/C(=C\c2ccc(-c3ccccc3C(=O)O)o2)C1=O	ALR inh 98
Cc1nnc(SCC(=O)Nc2ccccc2)c2ccccc12	ALR inh 99
CN(C)c1ccc(-c2[nH][nH]c(=O)c2NC(=O)c2ccc3ccccc3n2)cc1	none (no result: ALR inh, NSD2 inh, SUMO Mot1 rescue, CDK5 inh)
CC(C)(/C=N/O)N(O)C=C1C=CC(=O)C=C1	ALR inh 99
CC=Cc1ccc2n(c1=O)C[C@@H]1[C@@H](CO)[C@H](C(=O)NCCC)N(C(=O)c3cccnc3)[C@H]21 (mixture of isomers)	none (no result: Glyco luc inh, ALR inh, NSD2 inh, SUMO Mot1 rescue, CDK5 inh)
O=C(C[C@H]1C[C@H]2c3cc(NS(=O)(=O)c4ccc(F)cc4)ccc3O[C@H]2[C@@H](CO)O1)NCc1cc(F)ccc1F	none (no result: Glyco luc inh, ALR inh, NSD2 inh, SUMO Mot1 rescue, CDK5 inh)
CCCSc1nnc(CN2CCOCC2)n1C	none (no result: SUMO Mot1 rescue, Casp6 inh)
CCNC(=O)C[C@@H]1CC[C@H]2[C@H](COc3ccc(NC(=O)Cc4ccccc4)cc3C(=O)N2C)O1	none (no result: Glyco luc inh, ALR inh, NSD2 inh, SUMO Mot1 rescue, CDK5 inh)
CCC(Sc1nc(-c2cccc(OC)c2)c(C#N)c(=O)[nH]1)C(=O)Nc1nnc(C(C)C)s1 (stereo unspecified)	none
CC(=O)Nc1ccc(NC(C)=O)s1	ALR inh 87 (no result: Casp6 inh)
CO[C@@H]1CN(C)C(=O)c2ccc(NC(=O)Nc3ccccc3F)cc2OC[C@H](C)NC[C@@H]1C	none (no result: Glyco luc inh, ALR inh, NSD2 inh, SUMO Mot1 rescue, CDK5 inh)
O=C1CCCCC1C(Nc1ccc(Br)cc1)c1ccccc1 (stereo unspecified)	none (no result: Casp6 inh)
CN1C(=O)c2cc(NC(=O)c3ccc4c(c3)OCO4)ccc2OC[C@@H]2O[C@H](CC(=O)O)CC[C@@H]21	none (no result: Glyco luc inh, ALR inh, NSD2 inh, SUMO Mot1 rescue, CDK5 inh)
COCCn1c(SCC(=O)c2ccc(Cl)cc2)nnc1C(C)C	ALR inh 91 (no result: Casp6 inh)
CCOC(=O)c1c(C)[nH]c(C=Nc2ccc(OC)cc2)c1O	none (no result: Casp6 inh)
CC(C)(C)OC(=O)CC[C@@]12N=C(c3ccc(OCCCO)cc3)O[C@@H]1c1ccccc1CN(C(=O)c1ccccc1)C2=O	none (no result: Glyco luc inh, ALR inh, NSD2 inh, SUMO Mot1 rescue, CDK5 inh)
Cc1ccc(S(=O)(=O)Nc2ccc3c(c2)C(=O)N([C@H](C)CO)C[C@H](C)[C@H](CN(C)Cc2ccc(C(F)(F)F)cc2)OCCCC[C@H](C)O3)cc1	none (no result: Glyco luc inh, ALR inh, NSD2 inh, SUMO Mot1 rescue, CDK5 inh)
CSc1nc(O)c(C(c2ccc(O)cc2)c2c(O)nc(SC)[nH]c2=O)c(=O)[nH]1	ALR inh 84
CC(C)NC(=O)Nc1cccc2c1O[C@H](CN(C)C(=O)Nc1ccc3c(c1)OCO3)[C@@H](C)CN([C@H](C)CO)C2=O	none (no result: Glyco luc inh, ALR inh, NSD2 inh, SUMO Mot1 rescue, CDK5 inh)
CC(Oc1ccc2c(c1)c1ccnc3c4ccccc4c(=O)n2c13)C(=O)NCCN1CCOCC1 (stereo unspecified)	Glyco luc inh 74 (no result: NSD2 inh, Casp6 inh)
COc1cc(-c2cc(C(=O)O)c3c(OC)c(OC)c(OC)cc3n2)ccc1O	ALR inh 98 (no result: Casp6 inh)
